This note sets out measurements from PubChem BioAssay.

For the first assay, the target named is Tumor necrosis factor receptor superfamily member 10B (Homo sapiens) (UniProt O14763). The experiment in a line: caspase-8 TRAIL sensitization, hit retest, confirmation, cell-based, NB7+caspase-8, with/without TRAIL, luminescence panel (AID 651596). The note with it: NB7 neuroblastoma + caspase-8, TRAIL sensitization, luminescence viability, with TRAIL, mean of runs, at 10 µM, stronger effect = higher value.
Chain of Tumor necrosis factor receptor superfamily member 10B (Homo sapiens) (O14763 whole entry, looked up): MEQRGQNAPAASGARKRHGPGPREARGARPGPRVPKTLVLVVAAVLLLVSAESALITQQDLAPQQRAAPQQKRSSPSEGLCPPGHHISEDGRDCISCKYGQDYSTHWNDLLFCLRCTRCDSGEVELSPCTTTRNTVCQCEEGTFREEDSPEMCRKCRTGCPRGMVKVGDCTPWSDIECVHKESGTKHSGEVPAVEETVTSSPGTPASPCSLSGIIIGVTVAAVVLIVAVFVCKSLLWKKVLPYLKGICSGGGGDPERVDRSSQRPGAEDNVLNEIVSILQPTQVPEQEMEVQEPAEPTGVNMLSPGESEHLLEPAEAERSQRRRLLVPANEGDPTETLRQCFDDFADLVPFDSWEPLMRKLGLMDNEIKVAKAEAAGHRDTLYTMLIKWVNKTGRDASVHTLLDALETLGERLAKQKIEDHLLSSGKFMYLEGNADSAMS
For `CC(=O)c1c(C)[nH]c(C(=O)Nc2ccccn2)c1C`, the activity is 31.1%.

As to `Fc1ccc(-c2nc3n(n2)Cc2ccccc2-3)cc1`, the activity turned out to be 54%.

For the molecule `Cc1ccc(-c2nc(N/N=C/c3ccccc3[N+](=O)[O-])c3ccccc3n2)cc1`, the activity was 90.3%.

As for `COc1ccc(C2C(C(=O)N3CCN(c4ccccc4)CC3)c3ccccc3C(=O)N2C)cc1` (centres undefined), the activity was determined as 69.5%.

On to `CC(O)CC(=O)OC[C@]12CC[C@H]3[C@@](C)(CC[C@H]4C(C)(C)CCC[C@]34C)[C@@H]1CC(C1=CC(=O)OC1O)O2` (some centres undefined), for which the activity came to 87.1%.

For the molecule `O=C(Nc1ccc(O)cc1)c1ccc(NC(=O)c2cccs2)cc1`, the activity is 85.2%.

Turning to `Cc1ccc2nc(-c3ccc(NC(=O)COC(=O)c4ccco4)cc3)sc2c1`, the activity turned out to be 73.4%.

For the molecule `Cc1cc(C(=O)COC(=O)c2cccnc2Cl)c(C)n1C`, the activity turned out to be 62.8%.

Consider `CCCc1cc2c(=O)c(-c3ccc4c(c3)OCCO4)coc2cc1OC(=O)c1ccco1`, for which the activity worked out at 65.5%.

In the case of `O=c1oc2ccccc2cc1-c1csc(Nc2nc3c(F)cccc3s2)n1`, the activity turned out to be 11.9%.

As to `Cc1ccc2nc(NC(=O)c3ccco3)sc2c1`, the activity came out at 80.4%.

In the case of `CC1=C(C(=O)Nc2ccccc2)C(c2ccc(C)cc2)N=C(Nc2nc3ccccc3o2)N1` (centres undefined), the activity is 41%.

Take `Cc1cc(=O)n2[nH]c(-c3ccc(F)cc3)nc2n1`: the activity is 44.8%.

As for `O=C(Nc1ccccn1)c1onc2c1CCCC2`, the activity is 78.8%.

Consider `CN1/C(=C/C(=O)c2cccs2)Sc2ccccc21`, for which the activity stood at 60%.

For `O=C(CNC(=O)c1ccccc1F)N/N=C/c1cc(Br)ccc1OC(=O)/C=C/c1ccco1`, the activity is 3.4%.

As for `COc1cc(/C=N/NC(=O)c2nnn(-c3nonc3N)c2C)ccc1OCc1ccc(Cl)cc1`, the activity turned out to be 39%.

`Cc1ccc2nc(NC(=S)NC(=O)c3ccco3)sc2c1`: the activity is 77.9%.

As to `COc1ccc(N2Cc3ccc(OC)c(OC)c3C2=O)cc1`, the activity stood at 40.6%.

Take `Cc1cccc(-c2noc(-c3csc([C@@H]4C[C@H](O)[C@@H](CO)O4)n3)n2)c1`: the activity worked out at 36.7%.

Test system in the next assay: not listed separately
The assay is described as above. To be noted: NB7 neuroblastoma + caspase-8, without TRAIL, luminescence viability, without TRAIL, mean of runs, at 10 µM.
For the molecule `Cn1c(-c2ccccc2)c(C(=O)CCl)c2ccccc21`, the activity came out at 99.2%.

As for `CCOC(=O)c1cccc(NC(=O)/C=C/c2ccc3c(c2)OCO3)c1`, the activity came to 78.7%.

As for `COc1ccc(C2C(C(=O)N3CCN(c4ccccc4)CC3)c3ccccc3C(=O)N2C)cc1OC` (centres undefined), the activity was found to be 64.5%.

Regarding `CCc1ccc(-c2cc(C(=O)N/N=C/c3c[nH]c4ccccc34)[nH]n2)cc1`, the activity came to 52.2%.

`Cn1sc(NC(=O)c2ccc(Cl)cc2)nc1=O`: the activity was 67%.

`CS(=O)(=O)Nc1cccc(NC(=O)C2Cc3c(-c4ccco4)ccnc3O2)c1` (centres undefined): the activity amounted to 27.8%.

As to `COc1ccc(OC)c2sc(N(CCN(C)C)C(=O)/C=C/c3cccs3)nc12`, the activity worked out at 98.8%.

In the case of `COc1cccc(NC(=O)Nc2ccc3c(c2)nc(C)n3C)c1`, the activity was determined as 82.8%.

Turning to `O=C(Nc1nc(=O)c2ccccc2s1)c1ccc(Cl)cc1`, the activity is 72.6%.

In the case of `CCCCCCCCCCCCCCCC[N+](C)(C)Cc1ccc(F)cc1`, the activity came to 74.2%.

Turning to `O=C(NCCc1cccc(Cl)c1)c1ccc2c(c1)OCO2`, the activity amounted to 39.4%.

On to `Cc1nc(-c2ccc(NC(=O)c3ccccc3)cc2)cs1`, for which the activity came to 76.2%.

Consider `Cc1ccc(-c2cnc3cc(C)nn3c2)cc1`, for which the activity stood at 66.8%.

For the molecule `COC(=O)c1ccccc1NC(=O)c1nc(S(=O)(=O)Cc2ccccc2)ncc1Cl`, the activity was found to be 99.6%.

With `CCN1CCCC1CNC(=O)c1ccc2c(c1)NC(=O)/C(=C\c1ccc(C)cc1)S2` (centres undefined), the activity worked out at 98.9%.

Take `COc1ccc(Oc2c(Cl)cnn(-c3ccccc3)c2=O)cc1`: the activity is 94.4%.

Regarding `CC(NC(=O)CCl)c1ccc(Cl)c(Cl)c1` (centres undefined), the activity was found to be 81.5%.

In the case of `COc1ccc(/C=C/c2nc3ccccc3n2Cc2ccccc2OC)cc1`, the activity came to 67.7%.

As for `CCOC(=O)c1ccc(NC(=O)c2nc[nH]c2C(=O)NCCNC(=O)c2[nH]cnc2C(=O)Nc2ccc(C(=O)OCC)cc2)cc1`, the activity came out at 99.5%.

Regarding `CC(=O)c1c(C)[nH]c(C(=O)Nc2ccccn2)c1C`, the activity turned out to be 31.1%.

For the molecule `Fc1ccc(-c2nc3n(n2)Cc2ccccc2-3)cc1`, the activity is 55.6%.

In the case of `Cc1ccc(-c2nc(N/N=C/c3ccccc3[N+](=O)[O-])c3ccccc3n2)cc1`, the activity was 82.4%.

Regarding `COc1ccc(C2C(C(=O)N3CCN(c4ccccc4)CC3)c3ccccc3C(=O)N2C)cc1` (centres undefined), the activity stood at 66.3%.

As to `CC(O)CC(=O)OC[C@]12CC[C@H]3[C@@](C)(CC[C@H]4C(C)(C)CCC[C@]34C)[C@@H]1CC(C1=CC(=O)OC1O)O2` (some centres undefined), the activity came out at 93%.

For `O=C(Nc1ccc(O)cc1)c1ccc(NC(=O)c2cccs2)cc1`, the activity came out at 84.8%.

For `Cc1ccc2nc(-c3ccc(NC(=O)COC(=O)c4ccco4)cc3)sc2c1`, the activity is 74.6%.

Regarding `Cc1cc(C(=O)COC(=O)c2cccnc2Cl)c(C)n1C`, the activity came to 40.4%.

`CCCc1cc2c(=O)c(-c3ccc4c(c3)OCCO4)coc2cc1OC(=O)c1ccco1`: the activity was found to be 66.4%.

As to `O=c1oc2ccccc2cc1-c1csc(Nc2nc3c(F)cccc3s2)n1`, the activity was 5.5%.

Consider `Cc1ccc2nc(NC(=O)c3ccco3)sc2c1`, for which the activity is 76.2%.

In the case of `CC1=C(C(=O)Nc2ccccc2)C(c2ccc(C)cc2)N=C(Nc2nc3ccccc3o2)N1` (centres undefined), the activity came to 76%.

Consider `Cc1cc(=O)n2[nH]c(-c3ccc(F)cc3)nc2n1`, for which the activity amounted to 42.6%.

On to `O=C(Nc1ccccn1)c1onc2c1CCCC2`, for which the activity was determined as 78.2%.

`CN1/C(=C/C(=O)c2cccs2)Sc2ccccc21`: the activity stood at 47%.

For `O=C(CNC(=O)c1ccccc1F)N/N=C/c1cc(Br)ccc1OC(=O)/C=C/c1ccco1`, the activity is 20.8%.

For `COc1cc(/C=N/NC(=O)c2nnn(-c3nonc3N)c2C)ccc1OCc1ccc(Cl)cc1`, the activity is 20.6%.

Regarding `Cc1ccc2nc(NC(=S)NC(=O)c3ccco3)sc2c1`, the activity came out at 62.9%.

Take `COc1ccc(N2Cc3ccc(OC)c(OC)c3C2=O)cc1`: the activity was 37.8%.

`Cc1cccc(-c2noc(-c3csc([C@@H]4C[C@H](O)[C@@H](CO)O4)n3)n2)c1`: the activity came out at 29.3%.
